The values below come from PubChem BioAssay (NCATS).

Assay [1] can be described thus: HTS Assay for Allosteric Antagonists of the Human D2 Dopamine Receptor: Hit Validation in HTRF (AID 624455).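 Also: stable D1 dopamine receptor cell line scored for blocking the D1 response.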 The gist of the method: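 Inhibition of the D1-mediated response is measured by HTRF in cells that stably express the D1 dopamine receptor. Compounds reaching this step are hits from calcium-flux antagonism testing at EC80 dopamine in inducible Hek293 Trex D2 cells.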
On the technique in general: Time-resolved FRET reads energy transfer from a long-lived donor to a nearby acceptor.

A short description of assay [2]: Cytotoxicity counterscreen for NFkB agonists and antagonists (AID 624476).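 Also: cells exposed to compound for 48 hours.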
The nature of assay [3]: qHTS Assay for Identification of Small Molecule Agonists for NFkB Signaling Pathway. (AID 624478).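 Also: compounds tested together with TNF alpha at its EC50 of 10 pM.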 The gist of the method:
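Activators were sought in reporter cells stimulated at the TNF alpha EC50 (10 pM final). Compound and cytokine were co-incubated 5 hours at 37 C before beta-lactamase substrate detection by dual-emission fluorescence.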

Assay [4] is described as follows: qHTS Assay for Identification of Small Molecule Antagonists for NFkB Signaling Pathway. (AID 624479; calls by dose curve;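 also: pathway stimulated with TNF alpha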). Background: qHTS replaces the single test concentration by a dilution series.
Assay [5] can be described thus: Cell Proliferation Assay against the TMD8 Cell Line (AID 651645).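 Also: cells exposed to compound for 48 h before reading.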 Particulars: TMD8 DLBCL cell line proliferation/viability; at 46.1 µM (top of the series). The gist of the method: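 Luminescent ATP read-out (CellTiter-Glo, 15 min RT) after 48 h compound exposure of log-growing TMD8 cells at 37C; percent activity scaled between DMSO as 100% and 9.2 uM bortezomib final as 0%.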

Assay [6] can be described thus: Cell Proliferation Assay against the HBL1 Cell Line (AID 651646).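 Also: cells exposed to compound for 48 h before reading.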 The note with it: HBL1 DLBCL cells; at 46.1 µM (top of the series). The gist of the method: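 CellTiter-Glo luminescence after 48 h compound exposure at 37C gives percent activity, with DMSO as 100% and 9.2 uM bortezomib final as 0%. Cells: 500 log-phase HBL1 per well, RPMI plus 5% FBS.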
A short description of assay [7]: Cell Proliferation Assay against the TMD8 Cell Line (Caspase readout at 16 hrs) (AID 651712). The gist of the method:
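Caspase-Glo luminescence measured apoptosis after a 16 h, 37 C compound exposure of TMD8 cells (500 cells/well, 5% FBS RPMI). DMSO set 0% and bortezomib at 9.2 uM final set 100% activity.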

Assay [8] concerns the target Tyrosine-protein kinase Yes (Homo sapiens) (UniProt P07947). Description: qHTS for small molecule inhibitors of Yes1 kinase: Primary Screen (AID 686947). Also: nearly all actives have a fitted effect of over 60% in size. The gist of the method: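 ADP-Glo luminescence reports ADP formed by 4 nM Yes1 phosphorylating poly(E4Y) (0.3 mg/mL) with 0.1 mM ATP for 60 min at room temperature, following 20 min compound preincubation; normalised between DMSO wells with and without enzyme.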

Assay [9] in a line: qHTS for small molecule inhibitors of Yes1 kinase: Counter Assay (AID 686950).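 Also: no kinase present so only ADP-Glo detection of a fixed ADP amount is tested; luminescence from ADP-Glo reporting ADP in a fixed ATP and ADP mixture.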 The gist of the method:
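ADP-Glo luminescence read after a 60 min room-temperature incubation of compound with an ATP/ADP mix (0.08 mM/0.02 mM) and no kinase, following a 20 min compound preincubation. Signal scaled between ATP+ADP (max) and 0.1 mM ATP-only (min) wells; Tris pH 7.5, Mg2+, DTT.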

Structures are written as SMILES. Records with an inconclusive call do not appear. Entries that show only a call come without a potency. Calls of active or inactive are those of the source. Unless noted, calls follow the shape of the dose curve; as a rule, active = well fitted curve in the direction sought with a large enough effect; inconclusive = small, poorly fitted or top-dose-only effect, or another doubt; inactive = no such curve, though single readings can be large; an effect the other way counts as inactive or inconclusive.

Sequence of Tyrosine-protein kinase Yes (Homo sapiens) (P07947 whole entry, looked up): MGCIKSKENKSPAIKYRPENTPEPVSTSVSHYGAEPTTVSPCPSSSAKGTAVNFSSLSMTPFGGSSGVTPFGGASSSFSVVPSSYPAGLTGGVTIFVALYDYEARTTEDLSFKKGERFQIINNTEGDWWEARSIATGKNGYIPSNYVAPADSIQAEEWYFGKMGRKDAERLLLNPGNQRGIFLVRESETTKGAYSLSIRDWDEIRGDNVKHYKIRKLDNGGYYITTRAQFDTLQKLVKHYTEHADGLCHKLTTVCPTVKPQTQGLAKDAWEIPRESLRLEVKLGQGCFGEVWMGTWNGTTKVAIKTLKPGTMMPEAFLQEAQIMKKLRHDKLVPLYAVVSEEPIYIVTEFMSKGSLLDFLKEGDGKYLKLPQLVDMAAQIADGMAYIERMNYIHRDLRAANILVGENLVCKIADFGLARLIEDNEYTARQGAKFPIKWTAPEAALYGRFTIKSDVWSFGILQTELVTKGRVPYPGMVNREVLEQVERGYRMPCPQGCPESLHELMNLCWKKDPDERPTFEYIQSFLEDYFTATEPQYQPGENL

For `Brc1c(Br)c(Br)c2n[nH]nc2c1Br`, the Potency result in assay [1] is “inactive”.
Still for that read-out and setting: as for `COC1=C(OC)C(=O)c2ccccc2C1=O`, the entry is “inactive”; as for `CCCCCC(O)c1cccc(OCc2ccc3ccccc3n2)c1` (stereo unspecified), “inactive”; as for `Cc1cc2c(cc1Cl)N(C(=O)Nc1ccc(Oc3cccnc3C)nc1)CC2`, “inactive”.
The same measure, in the same setting: under `NCCSSCCN` stands “inactive”; under `NC(CCCP(=O)(O)O)C(=O)O` (stereo unspecified), “inactive”; under `S=C(S)OC1CC2CC1C1CCCC21` (stereo unspecified), “inactive”.
For the compound `Nc1ncnc2c1c(I)cn2[C@@H]1C[C@H](N)[C@@H](O)[C@H]1O`, the Potency result in assay [1] was “inactive”.
With `Cc1ccc(C(=O)O[C@H](C(=O)O)[C@@H](OC(=O)c2ccc(C)cc2)C(=O)O)cc1` (tested in a mixture with another compound), the Potency entry in [1] was “inactive”.
For the compound `C[C@@H](CN1CCC(Cc2ccccc2)CC1)[C@@H](O)c1ccc(O)cc1`, the Potency entry in assay [1] is “inactive”.
Turning to `CN1C2CC(OC(=O)[C@H](CO)c3ccccc3)CC1C1OC12` (stereo partly specified), the Potency entry in [1] is “inactive”.
On the same count and under the same terms, as for `Cn1c(=O)c2[nH]c(-c3ccccc3)nc2n(C)c1=O`, the entry is “inactive”.
As to `CN(C)c1ccc(/C=C2\C(=O)Nc3ccccc32)cc1`, in assay [1], the Potency result was “inactive”.
Same read-out and setting: under `NC[C@H]1O[C@@H](n2cnc3c(N)ncnc32)[C@H](O)[C@@H]1O` stands “inactive”; under `COc1cccc(C(=O)NCCN2CCN(c3ccc(Cl)cc3)CC2)c1`, “inactive”; under `O=C(O)CCCC[C@@H]1CCSS1`, “inactive”.
As for `CO/N=C(\C(=O)N[C@@H]1C(=O)N2C(C(=O)O)=C(COC(C)=O)CS[C@H]12)c1csc(N)n1`, the Potency result in assay [1] is “inactive”.
The same measure, in the same setting: as for `O=C(O)c1cc(=O)c2ccccc2[nH]1`, the entry is “inactive”; as for `CC(C)(C=O)Cc1cc(C(C)(C)C)c(O)c(C(C)(C)C)c1`, “inactive”; as for `O=C1/C(=C/c2ccsc2)CC/C1=C\c1cccs1`, “inactive”.
Consider `Cc1ccc(S(=O)(=O)/C=C/C#N)cc1`, for which the Potency entry in [1] is “inactive”.
For the compound `N=C(N)SCCc1ccc(CCSC(=N)N)cc1`, in assay [1], the Potency result was “inactive”.
In the case of `Oc1cc2c(cc1O)CN(C(=S)NCCc1ccc(Cl)cc1)CCC2`, the Potency result in assay [1] was “inactive”.
The same measure, in the same setting: under `Cn1cc(C2=C(c3ccc(Cl)cc3Cl)C(=O)NC2=O)c2ccccc21` stands “inactive”; under `CNCC[C@H](Oc1ccc(C(F)(F)F)cc1)c1ccccc1`, “inactive”; under `O=C1C(SCCO)=C(SCCO)C(=O)c2ccccc21`, “inactive”.
The same measure, in the same setting: as for `CCCCN1CCC(n2c(=O)[nH]c3ccccc32)CC1`, the entry is “inactive”; as for `COC(=O)c1c(C)[nH]c(C)c1C(=O)c1ccccc1Cc1ccccc1`, “inactive”.
Still for that read-out and setting: under `O=[N+]([O-])c1ccc(CSc2ncnc3c2ncn3[C@@H]2O[C@H](CO)[C@@H](O)[C@H]2O)cc1` stands “inactive”.
Take `CC(C)NC[C@@H](O)c1ccc(O)c(O)c1`: the Potency entry in assay [1] is “inactive”.
The same measure, in the same setting: under `CCCCCCCCCCCCCCCCCCNC(=O)OCC(COP(=O)([O-])OCC[n+]1ccsc1)OC` (stereo unspecified) stands “inactive”; under `CNC(=O)[C@H]1O[C@@H](n2cnc3c(NCc4ccc(N)cc4)ncnc32)[C@H](O)[C@@H]1O`, “inactive”; under `O=C(c1cc(O)c(O)c([N+](=O)[O-])c1)c1ccccc1F`, “inactive”.
Consider `NC(=O)C1=CN(C2OC(COP(=O)(O)OP(=O)(O)OC[C@H]3O[C@@H](n4cnc5c(N)ncnc54)[C@H](OP(=O)(O)O)[C@@H]3O)C(O)C2O)C=CC1` (stereo partly specified), for which the Potency entry in assay [1] is “inactive”.
On to `Cc1ccccc1CNc1ncnc2c1ncn2C1OC(CO)C(O)C1O` (stereo unspecified), for which, in assay [1], the Potency result is “inactive”.
For `CCCCCCCCc1ccc(-c2ccc(C(=O)O)cc2)cc1`, the Potency result in assay [1] was “inactive”.
Same read-out and setting: under `Nc1nc(Nc2ccccc2)nc2c1ncn2[C@@H]1O[C@H](CO)[C@@H](O)[C@H]1O` stands “inactive”; under `O=C(c1ccc(Cl)cc1)N1CCN(c2ccc([N+](=O)[O-])c3ncccc23)CC1`, “inactive”; under `O=P(O)(O)C(Cl)(Cl)P(=O)(O)O`, “inactive”.
Still for that read-out and setting: as for `NCCCS(=O)(=O)O`, the entry is “inactive”; as for `O=C(O)c1cc(=O)c2c(Cl)cc(Cl)cc2[nH]1`, “inactive”.
On to `NCCNC(=O)c1ncsc1-c1cccc(F)c1`, for which the Potency entry in [1] was “inactive”.
Same read-out and setting: as for `COc1cc2c(CCNC(C)=O)c[nH]c2cc1Cl`, the entry is “inactive”; as for `O=C(O)CC1CCCc2ccccc2C1O` (stereo unspecified), “inactive”.
Turning to `CC(C)NC[C@H](O)COc1cccc2[nH]ccc12`, the Potency result in assay [1] was “inactive”.
For `CCCCC/C=C\CC(O)/C=C/c1cccc(CC(O)CCCCO)n1` (stereo unspecified), the Potency result in assay [1] was “inactive”.
The same measure, in the same setting: under `Cn1ncc(S(=O)(=O)Cc2ccccc2)c(Br)c1=O` stands “inactive”; under `COc1ccccc1CNCCCCCCNCCCCCCCCNCCCCCCNCc1ccccc1OC`, “inactive”; under `C[N+]1(C)C2CC(OC(=O)[C@H](CO)c3ccccc3)CC1C1OC12` (stereo partly specified), “inactive”.
For the compound `CCC1C(=O)OCC1Cc1cncn1C` (stereo unspecified), the Potency result in assay [1] is “inactive”.
On the same count and under the same terms, under `c1ccc(-c2ccccn2)nc1` stands “inactive”; under `OC[C@H]1O[C@@H](n2cnc3c(NC4CCCC4)ncnc32)[C@H](O)[C@@H]1O`, “inactive”; under `CO/S(=N\S(=O)(=O)c1ccc(Cl)cc1)c1ccc([N+](=O)[O-])cc1` (stereo unspecified), “inactive”.
On the same count and under the same terms, as for `CCCCCCCCCCCCCCCC(=O)OC(CC(=O)O)C[N+](C)(C)C` (stereo unspecified), the entry is “inactive”; as for `Cc1nc2sccn2c(=O)c1CCN1CCC(=C(c2ccccc2)c2ccc(F)cc2)CC1`, “inactive”.
Same read-out and setting: under `Oc1cc(O)cc(/C=C/c2ccc(O)c(O)c2)c1` stands “inactive”; under `CCCN(CC1CC1)c1nc(C)nc(Nc2c(Cl)cc(Cl)cc2Cl)c1Cl`, “inactive”; under `Cc1cc(NC2CCCCC2)nc(-n2nc(C)cc2C)n1`, “inactive”.
Consider `O=C(O)CC1CC(c2ccccc2)=NO1` (stereo unspecified), for which the Potency result in [1] is “inactive”.
For `N=c1ccn2c(n1)O[C@H]1[C@H](O)[C@@H](CO)O[C@H]12`, in assay [1], the Potency result was “inactive”.
In the case of `CCCCCCCCCCCCCCCC(=O)NCC(COP(=O)([O-])OCC[N+](C)(C)C)OCC` (stereo unspecified), in assay [1], the Potency entry is “inactive”.
For `O=C1NC(=O)/C(=C/c2ccc(-c3ccc(F)cc3O)o2)S1`, the Potency entry in assay [1] was “inactive”.
For `N#C/C(=C\c1c[nH]c2ccccc12)C(=O)c1ccc(O)c(O)c1`, the Potency result in assay [1] was “inactive”.
The same measure, in the same setting: under `CC12C(=O)OC(=O)C1(C)C1CCC2O1` (stereo unspecified) stands “inactive”.
With `Clc1ccc(N2CCN(Cc3cc4ccccn4n3)CC2)cc1`, in assay [1], the Potency entry is “inactive”.
Same read-out and setting: as for `O=C(/C=C/c1ccc(O)cc1)c1ccc(O)cc1O`, the entry is “inactive”; as for `N[C@@H](CC(=O)O)C(=O)O`, “inactive”.
Regarding `NCCCCCCCCCCN`, the Potency entry in assay [1] was “inactive”.
With `CN1CC(=O)N/C1=N/C(=O)Nc1cccc(Cl)c1`, the Potency result in assay [2] is “inactive”. Further, the compound was called inactive in assay [3], in [4], in [7], in [8] and in [9]. The viability (% of control) in [5] came out at 105%. The viability, percent of control in [6] turned out to be 111%.
